This is an account of results in PubChem BioAssay (NCI).

This is part of a sample that, as a whole, favours compounds with a hit. Of some 83,000 tested, about 20% had one in any assay.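 Activity criterion: percent growth below 10, measured after cells in 96-well plates were exposed to a single compound concentration for 48 hours.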 A number with no mark means an inactive call. The source made the active and inactive calls.

For the experiment, the system named is NCI-H460 lung. The experiment is described as follows: NCI-60 one-dose screen, 48 h (100 = growth as untreated, 0 = no growth, -100 = all killed). The settings on record: 10 µM unless noted.
Regarding `COc1cc(C2=NN(C(C)=O)C(c3ccc(N4CCOCC4)cc3)C2)cc(OC)c1OC` (stereo not drawn), the growth was 103%. With `COc1ccc([C@H]2c3[nH]c4ccccc4c3C[C@@H]3C(=O)N(C4CCN(Cc5ccccc5)CC4)CC(=O)N23)c(OC)c1` the figure was 54.4%. The same measure for `COc1ccc([C@H]2[C@H](O)C(=O)N2c2cc(OC)c(OC)c(OC)c2)cc1Cl`: 1.57% (active). With `COc1ccc(/C=C/C(=O)c2nnn(-c3ccc(C(=O)O)cc3)c2C)cc1OC` the figure was 107%; with `O=[N+]([O-])c1ccc(-c2nnc(SCc3ccc(O)c4ncccc34)n2-c2ccccc2)cc1`, 5.75% (active). Regarding `O=C(NCCCNc1cc(-c2cn(-c3ccccc3)nc2-c2cccc(O)c2)ccn1)Nc1cccc(C(F)(F)F)c1`, the growth was 28.7%. With `CC(C)C(=O)Nc1ccc(-c2nc(-c3cccc(O)c3)c(-c3ccnc(Br)c3)[nH]2)cc1` the figure was 46.5%; with `Cc1cc(F)cc(NS(=O)(=O)c2ccc(-c3cnc(C4CC4)o3)cc2)c1`, 13.8%. On to `CCOC(=O)c1c(NCC(=O)Nc2cccc(Cl)c2)sc2c1CCCC2`, for which the growth was 92.5%.

In the case of `O=S(=O)(Nc1cc(Cl)cc(Cl)c1)c1ccc(-c2cnc(C3CC3)o2)cc1`, the growth is 18.7%. With `COc1cc2c3c(n(CCCNC4CCC4)c(=O)c2cc1OC)-c1cc2c(cc1C3=O)OCO2` the figure was -50.4% (active).

As for `CCOC(=O)Nc1cccc(-n2cnc3cc(-c4ccc(O)cc4)ccc32)c1`, the growth was 4.77% (active). In the case of `CC(=O)NC(C)(C)C(=O)N[C@@H](C)C(=O)NC(C)(C)C(=O)N[C@@H](C)C(=O)NC(C)(C)C(=O)N[C@@H](C)C(=O)N[C@@H](CCC(N)=O)C(=O)NC(C)(C)C(=O)N[C@H](C(=O)NC(C)(C)C(=O)NCC(=O)N[C@@H](CC(C)C)C(=O)NC(C)(C)C(=O)N1CCC[C@H]1C(=O)N[C@H](C(=O)NC(C)(C)C(=O)NC(C)(C)C(=O)N[C@@H](CCC(N)=O)C(=O)N[C@@H](CCC(N)=O)C(=O)N[C@H](CO)CC1CCCCC1)C(C)C)C(C)C`, the growth was 45.1% [5 µM].
